# Bioassay records: PubChem, National Center for Advancing Translational Sciences (NCATS)
# In the library only some 19% were active in any assay of this set; here they are far more common.
# KB-V1 MDR tox: KB-V1 MDR subline cytotoxicity | KB-V1 MDR cells viability, CellTiter-Glo, 72 h | Potency, µM (doses to about 46.1 µM), hits mostly cytotoxic | actives 3.4% (n = 400,000); further: nearly all actives have a fitted effect of over 60% in size
#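 Drug-selected KB-V1 cells, grown in DMEM lacking phenol red with 10% FBS, receive compound titrations; after three days at 37 degrees C, surviving cell ATP is quantified by CellTiter-Glo luminescence and responses normalized and curve-fitted.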
# KB-3-1 tox: KB-3-1 parental cell cytotoxicity; AID 1347075; Potency, µM (highest dose often 46.1 µM), hits mostly cytotoxic; KB-3-1 viability, CellTiter-Glo ATP luminescence, 72 h; actives 1.4% (n = 400,000); further: nearly all actives have a fitted effect of over 60% in size
#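 Cytotoxicity measured as CellTiter-Glo luminescence after 72 h at 37 C. Compound titrations were pinned onto drug-naive KB-3-1 parental adenocarcinoma cells grown in DMEM with 10% FBS, and normalized data fitted to concentration-response curves.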
# HT1080-NT tox: kills 2HG-producing HT-1080-NT fibrosarcoma cells; HT-1080-NT fibrosarcoma viability, CellTiter-Glo ATP luminescence, 48 h; Potency, µM (titrated, usually from 46.1 µM), without a hit: top-dose activity, negative = less viability, most hits filed as cytotoxic; actives 1.6% (n = 360,000);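 further: NT is the 2HG producing partner of a matched IDH1 knockdown line; 0% = DMSO-treated cells and -100% = media-only wells without cells; nearly all actives have a fitted effect of over 55% in size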
#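 HT-1080-NT fibrosarcoma cells (2HG-overproducing), 750 cells/well in RPMI with 5% FBS, dosed after 2 h and incubated 48 h at 37C. CellTiter-Glo luminescence normalized to DMSO and no-cell wells; concentration-response curves fitted and classed.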
# TDP1 cell noCPT: qHTS for Inhibitors of human tyrosyl-DNA phosphodiesterase 1 (TDP1): qHTS in cells in absence of CPT | actives 15% (n = 420,000) | Potency, µM (top dose mostly 46.2 µM), for the others: top-dose activity change, negative = growth inhibition, actives largely listed as inhibitors | DT40 Tdp1-/- hTDP1 cells, no CPT, ATP luminescence, 48 h; further: nearly all actives have a fitted effect of over 55% in size
#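 Chicken DT40 Tdp1-/- cells complemented with human TDP1, screened without camptothecin (DMSO vehicle only), 400 cells/well. Compounds pin-transferred, cells incubated at 37 °C for at least 48 hr. Growth read as ATP-dependent luminescence (CellTiter-Glo, 30 min at RT).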
# HT1080 IDH1KD tx: HT-1080 IDH1 knockdown cell toxicity (counter line); AID 686971; actives 2% (n = 360,000); Potency, µM (titrated, usually from 46.1 µM), without a hit: at the highest dose activity, negative = toxicity, actives largely listed as cytotoxic; HT-1080 IDH1 knockdown viability, ATP luminescence, 48 h;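 further: 0% = DMSO wells and -100% = cell-free medium wells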
#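 After a 2 h attachment period, IDH1KD HT-1080 cells took pin-transferred compound for 48 h at 37 °C; ATP-based luminescence after 10 min room-temperature reagent incubation reported viability.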
# DT40 TDP1 CPT: growth inhibition of DT40 Tdp1-/-;hTDP1 cells with camptothecin (screen for TDP1 inhibitors); chicken DT40 Tdp1-/-;hTDP1 cells + 20 nM CPT, ATP luminescence, 48 h; Potency, µM (titrated, usually from 46.2 µM), for the others: top-dose activity change, negative = growth inhibition, actives largely listed as inhibitors; actives 12% (n = 420,000); AID 686979; further: nearly all actives have a fitted effect of over 55% in size
#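 Cell growth measured by CellTiter-Glo luminescence after a minimum 48 h, 37 C compound exposure with 20 nM CPT in Tdp1-knockout DT40 cells stably expressing hTDP1, seeded 400/well; qHTS titration format.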
# An asterisk follows results filed as active; i = inactive; ? = inconclusive; . = no result shown; ! = a repeat was not active; [ ] = dose if it differs, or a comment. The call rests on the fitted dose curve; in most records, active means well fitted curve in the direction sought with a large enough effect; inconclusive means small, poorly fitted or top-dose-only effect, or another doubt; inactive means no such curve, though single readings can be large; an effect the other way counts as inactive or inconclusive. Unless noted, on the % scale 0 is the no-effect control and ±100 the full control effect; potency means the concentration at half of the fitted maximal effect.
SMILES,KB-V1 MDR tox,KB-3-1 tox,HT1080-NT tox,TDP1 cell noCPT,HT1080 IDH1KD tx,DT40 TDP1 CPT
COc1cccc(N2C(=O)NC(=O)C3(Cc4cc(C)ccc4N(C)C3)C2=O)c1 (stereo not given),i,i,2%,?,-11%,?
C[C@H](CO)N1C[C@H](C)[C@H](CN(C)C(=O)N[C@H](C)c2ccccc2)OCc2ccccc2-c2c(n(C)c3ccccc23)C1=O,i,?,-3%,16µM*,-8%,23µM*
N#CCCn1cc(C(=O)Nc2ccccc2Br)c(-c2ccc3c(c2)OCCO3)n1,?,i,-3%,?,-9%,-19%
NC(=O)CN1CCCC1=O,i,?,-11%,2.9µM*!,3%,-9%[21.1 µM]
Cc1oc2ccc(OC(=O)N3CCOCC3)cc2c1C(=O)OC(C)C,?,i,-2%,26µM*,-5%,?
COc1ccc(NC(=O)CCn2cnc3onc(-c4ccc(F)cc4)c3c2=O)cc1OC,i,i,.,2.9µM*,.,2.9µM*
Nc1c(C(=O)NCCCc2ccccc2)c2nc3ccccc3nc2n1Cc1cccs1,15µM*,?,?,?,-27%,?
CCCCn1c(N)c(C(=O)NCc2cccs2)c2nc3ccccc3nc21,13µM*,?,?,?,?,-18%
COc1ccccc1OP(=O)(Nc1cccnc1)Oc1ccccc1OC,9.2µM*,?,?,12µM*,?,?
N[C@@H](Cn1ccc(=O)n(Cc2ccc(C(=O)O)cc2)c1=O)C(=O)O,.,.,.,-1%,.,17%
C[C@@H]1CN([C@@H](C)CO)C(=O)CCCn2cc(nn2)CO[C@H]1CN(C)C(=O)Oc1cccc2ccccc12,i,i,7%,-8%,5%,-25%
Cc1nn(C)cc1/C=C1/CC2C3CC=C4CC(O)CCC4(C)C3CCC2(C)C1=O (stereo not given),18µM*,i,-9%,?,-1%,1%
Clc1cncc(N2CCNCC2)n1,.,.,.,-16%,.,-5%
N#Cc1ccc(NC(=O)CCNC(=O)c2ccco2)cc1Cl,i,i,-9%,-10%,-2%,8%
O=C1NC[C@H](CCCCN2C[C@H](Cc3ccccc3)N(CCc3ccccc3)C(=O)C2=O)N(CC2CCCCC2)C1=O,i,i,20%,-16%,?,-2%
CCCCCCCCN1C(=O)[C@H](CC(=O)NCCCC)C[C@@]2(C(=O)OCC)CCCC=C12,21µM*,?,?,12µM*,?,9.2µM*
CNC(C)C(O)c1ccc(O)cc1 (stereo not given),.,.,.,3%,.,2%
CN1C2CCC1CC(OC(=O)CCN1CCCC1)C2 (stereo not given),i,i,5%,-6%,1%,-8%
FC(F)(F)c1ccc(CNCCc2ccc3c(c2)OCO3)cc1,i,i,-1%,-10%,3%,-5%
COc1cc(CN=Cc2c(O)n(C(C)(C)C)c(=O)[nH]c2=O)cc(OC)c1,i,i,?,?,-29%,10%
COc1ccc(CN(CCc2c[nH]c3ccccc23)Cc2ccc(OC)cc2)cc1,?,i,?,15µM*,?,16µM*
O=c1c2ccccc2nc(/C=C/c2ccc(O)cc2)n1-c1ccc(O)cc1,i,i,-10%,?,-7%,?
CCN(CC)c1ccc(/C=C/[N+](=O)[O-])cc1,?,?,?,16µM*,16µM*,?
Cc1nccc2c1[nH]c1ccc(Br)cc12,?,i,-21%,23µM*,-20%,?
COC(=O)C1=C(c2ccc(OCc3ccccc3)cc2)C[C@@H]2CC[C@H]1N2C(=O)NCc1ccc2[nH]ccc2c1,i,i,-9%,?,-4%,?
SMILES,KB-V1 MDR tox,KB-3-1 tox,HT1080-NT tox,TDP1 cell noCPT,HT1080 IDH1KD tx,DT40 TDP1 CPT
CN1CCCC1c1ccc(=O)[nH]c1 (stereo not given),i,i,17%,13%,15%,16%
O=C(C1CCN(S(=O)(=O)c2ccc(Br)s2)CC1)N1CCN(c2cccc(C(F)(F)F)c2)CC1,?,?,.,6.5µM*,.,23µM*
O=C(CCl)NN=C(c1ccccc1)c1ccccc1,i,?,12%,5.2µM*,-6%,5.8µM*
C[C@]12C=CC(=O)C=C1CC[C@@H]1C2CC[C@]2(C)OC(=O)CCC12 (stereo not given in full),i,i,11%,-5%,19%,1%
COc1ccc(Cc2c(O)[nH]c(=O)[nH]c2=O)c(OC)c1,i,i,-18%,12%,3%,3%
OC(CNCCc1c[nH]c2ccccc12)c1ccccc1 (stereo not given),i,i,-12%,-14%,-10%,-12%
COC(=O)C1=C(c2cc3ccccc3s2)C[C@@H]2CC[C@H]1N2C(=O)N1CCOCC1,i,?,9.2µM*,7.3µM*,8.2µM*,9.2µM*
COc1cccc(NP(=O)(Oc2ccc(Cl)cc2)Oc2ccc(Cl)cc2)c1,13µM*,?,?,23µM*,?,?
COC(=O)C1=C(c2c(C)noc2C)C[C@@H]2CC[C@H]1N2C(=O)NC1Cc2ccccc2C1,i,i,7%,-13%,3%,1%
COc1ccc(-n2c(/C=C/c3ccc4c(c3)OCO4)nc3ccccc3c2=O)cc1,?,?,-5%,15µM*,1%,26µM*
O=C(Nc1ccc(Cl)c(Cl)c1)O/N=C/c1ccncc1,i,i,-17%,?,1%,?
